# TTR transcr act: increases transthyretin transcription | SH-SY5Y TTR promoter Gaussia luciferase, luminescence; 100% = recombinant luciferase protein wells | activation, % at 16.7 µM | 1.3% of 92,000 active | AID 1117267;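 active = activation above the mean of all tested compounds plus 3 SD, cut at about 9.5% in these data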;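 note: cells exposed to compounds for one day before reading; 0% = median of all test compound wells on the plate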
# HuH7 TTR inh: HuH7 TTR transcription inhibition, counter-screen; shares compounds with TTR transcr act; HuH7 TTR promoter-Gaussia luciferase reporter, luminescence; inhibition, % at 16.7 µM; 4% of 1,100 active; AID 1117279;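 active = average inhibition above the solvent-only control wells' mean plus 3 SD, cut at about 15% in these data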;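 note: 0% = cells with DMSO only and 100% = cells with inhibitor control FD; inhibitors lower well luminescence so higher value means more inhibition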
# TTR act confirm: human TTR transcription activation, confirmation. shares compounds with TTR transcr act. SHSY5Y TTR promoter Gaussia luciferase, luminescence; 100% = purified Lucia enzyme wells, no cells. activation, % at 16.7 µM. 1,100 tested, under 10 active. AID 1117280;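 active = mean activation above a set limit taken from the earlier primary screen, cut at about 11% in these data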;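 note: 0% = DMSO-treated cells and 100% = recombinant Lucia luciferase without cells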
# * hit, by the source's call. Many of the other results were omitted from the sample, so hits are more common in it than they were.
SMILES,TTR transcr act,others
O=C(CCC1CCN(C(=O)c2cc(C(F)(F)F)ccc2Cl)CC1)NC1CC1,17*,HuH7 TTR inh=-17;TTR act confirm=0
C#CCN1C(=O)[C@]2(NCCc3c2[nH]c2ccc(OC)cc32)c2cc(F)ccc21,-2,
O=C(NCc1ccccc1Cl)O[C@H]1CC[C@@]23CCCN2C(=O)CCC[C@H]3C1,0,
CCOC(=O)c1[nH]c2ccccc2c1NC(=O)NC(C)C,1,
O=C(Nc1ccc(F)cc1)OC1CC2CC1[C@H]1CCCCN1[C@H]2Cc1ccccc1 (stereo partly drawn),4,
CCN1C(=O)[C@H]2[C@H]3CN=C(SCC(=O)c4ccccc4)N3[C@@](C)(C(=O)OC)[C@H]2C1=O,13*,HuH7 TTR inh=-3;TTR act confirm=0
C=CCn1c(C)cc(C(=O)CSc2nnc3c(Cl)cc(Cl)cn23)c1C,22*,HuH7 TTR inh=-13;TTR act confirm=0
COc1ccc(-n2c(C)cc(C(=O)COC(=O)c3cc(NC(=O)c4cccs4)c(OC)c(OC)c3)c2C)cc1,9.8*,HuH7 TTR inh=-12;TTR act confirm=0
Cc1ccc(NC(=O)COC(=O)C2CC2)c(Br)c1,0,
CCOC(=O)[C@]12CCCC=C1N(Cc1ccc(OC)cc1)C(=O)[C@@H]2CC(=O)NCCC(C)C,0,
Cc1ccc(NC(=S)N(C)N)cc1Cl,1,
Cc1cc(C)n(CC(=O)Nc2ccccc2)n1,0,
O=C(CCn1ccc([N+](=O)[O-])n1)NC1CCCCCC1,1,
CCC[C@H]1[C@@H](OC(=O)NCc2ccc(OC)c(OC)c2)CC[C@@]23CCCN2C(=O)CCC[C@@H]13,0,
Cc1cc(C(=O)NNC(=S)NCC(C)C)no1,0,
O=C(NCCCc1ccccc1)[C@H](CO)NC1(C(=O)NCCc2c[nH]c3ccccc23)CCCCC1,2,
COc1ccc(C(=O)Nc2ccc(C)cn2)c(OC)c1,-3,
CCCCNS(=O)(=O)/C=C/c1ccccc1CCNC(=O)OC(C)(C)C,9,
O=C(NCCc1c[nH]c2ccccc12)OCc1cn(Cc2ccccc2Cl)nn1,0,
COC(=O)C1CN(Cc2ccccc2)CCS(=O)(=O)N1Cc1cn(Cc2ccccc2Br)nn1 (stereo not drawn),-1,
COC(=O)[C@]12CCCCC=C1N(Cc1ccc(OC)cc1)C(=O)[C@@H]2CC(=O)NCc1ccc(C)o1,2,
COC[C@@H]1CCCN1c1cccc2c1S(=O)(=O)N(C1CC1)CC[C@@H](C)O2,-1,
C#CCN1C(=O)[C@@](O)(c2cccn2C)c2cc(F)ccc21,-1,
COC(=O)[C@@H](CC(C)C)CP(=O)(OC)[C@@H](C)NC(=O)OCc1ccccc1 (stereo partly drawn),0,
Oc1ccccc1NCC(O)Cn1ccc2ccccc21 (stereo not drawn),11*,HuH7 TTR inh=5;TTR act confirm=-1
SMILES,TTR transcr act,others
CS(=O)(=O)c1ccc(C(=O)N(CCc2ccccc2)Cc2ccccc2)cc1,9.7*,HuH7 TTR inh=-8;TTR act confirm=1
Cc1cccc2cc(C(c3nnnn3Cc3ccc4c(c3)OCO4)N3CCCC3)c(=O)[nH]c12 (stereo not drawn),11*,HuH7 TTR inh=-13;TTR act confirm=1
CC(=O)c1csc(Nc2ccccc2Cl)n1,12*,HuH7 TTR inh=-13;TTR act confirm=0
CC1(C)C=Cc2ccc(O)c(C(=O)/C=C/c3ccccc3)c2O1,0,
CCC(c1nnnn1Cc1cccs1)N1CCN(C2CCCC2)CC1 (stereo not drawn),0,
C/C(=N\NC(=O)c1ccc(N(C)C)cc1)c1cccnc1,0,
O=C(NCC(c1ccccc1)c1ccccc1)[C@H](Cc1c[nH]c2ccccc12)NC1(C(=O)NC2CCCCC2)CCC1,0,
O=S(=O)(NCc1cc(-c2ccccc2)no1)c1ccc(Cl)cc1,0,
COc1ccc(NC(=O)C(CCCCNC(=O)OC(C)(C)C)NC2(C(=O)NCCc3c[nH]c4ccccc34)CCCCC2)cc1 (stereo not drawn),0,
CC1=C(C(=O)N(C(C)C)C(C)C)CC(CC(=O)NCc2cccs2)C(=O)N1Cc1ccc(F)cc1 (stereo not drawn),1,
CCOc1ccc(-n2c(SCC(N)=O)nc3c([nH]c4ccccc43)c2=O)cc1,12*,
C#CCNC(=O)C[C@H]1C[C@@]2(C(=O)OC)C(=C[C@H](C(C)(C)C)O[C@@H]2C)N(Cc2ccc(Cl)cc2Cl)C1=O,-1,
C[C@H]1[C@H](N)CC[C@@]23CCCN2C(=O)CCC[C@@H]13,0,
CC(C)OC(=O)C1=CNCC(C)(C)c2c1[nH]c1cc(F)ccc21,-1,
CC(C)(C)NC(=O)CSc1nnc(-c2ccncc2)n1Cc1ccccc1,-1,
C#CCOCCOCCOCCNc1nc(N2CCN(C(=O)[C@H](CC(N)=O)n3cc([C@@H](N)CC(N)=O)nn3)CC2)nc(N2CCN(C(=O)[C@H](CC(N)=O)n3cc([C@@H](N)CC(N)=O)nn3)CC2)n1,14*,HuH7 TTR inh=-4;TTR act confirm=0
C=CCN1C(=O)[C@H](CC(=O)N2CCC(c3ccccc3)CC2)[C@@]2(C(=O)OCC)CCCC=C12,-2,
CCN(CC)C(=O)CSc1ncnc2sc(-c3ccccc3)cc12,-4,
CN(C)c1ccc(C(C(=O)NC2CCCC2)N(C(=O)c2ccco2)C2CC2)cc1 (stereo not drawn),-1,
O=C(OCc1cn(Cc2ccc(C(F)(F)F)cc2)nn1)N1CCOCC1,1,
CCC(C#Cc1ccccc1)N(C)C(N)=NC(=O)/C=C/c1ccccc1 (stereo not drawn),-2,
CN(Cc1ccccc1)C(=O)OCc1cn(Cc2ccc(F)cc2F)nn1,0,
COC(=O)c1cccc(Cn2ccc3ccc(-c4ccc5ccn(C(=O)c6cccc(OC)c6)c5c4)cc32)c1,-2,
O=C(Nc1cccc2ccccc12)OC[C@@H]1CSCCS(=O)(=O)N1,7,
O=C(Oc1coc(CSc2ncccn2)cc1=O)c1ccc([N+](=O)[O-])cc1,5,
SMILES,TTR transcr act,others
Cc1nn(C(C)C)c(C)c1CN1CCCC(C(=O)c2cccc(OC(C)C)c2)C1 (stereo not drawn),3,
O=C(O)CCCc1nc2ccccc2s1,-2,
COC(=O)[C@]12C[C@H](CC(=O)N3CCCC3)C(=O)N(Cc3cccc4ccccc34)C1=C[C@H](COCc1ccccc1)O[C@@H]2C,-2,
C[C@H]1[C@@H](OC(=O)NCc2ccc(Cl)cc2)CC[C@@]23CCCN2C(=O)CCC[C@@H]13,-1,
CCOC(=O)C1CCN(C(=O)C(C)(C)NC(=O)Nc2ccc(N(C)C)cc2)CC1,0,
O=C(NC(CC1CCCCC1)C(=O)O)c1ccccc1 (stereo not drawn),15*,HuH7 TTR inh=-7;TTR act confirm=0
COP(N)(=O)C(CC(C)C)NC(=O)OCc1ccccc1 (stereo not drawn),0,
Cc1nn2c3ccccc3n(CCN3CCCCC3)c2nc1=O,11*,HuH7 TTR inh=-9;TTR act confirm=-1

# Assay outcomes as filed in PubChem.
